Screening results: PubChem BioAssay, National Center for Advancing Translational Sciences (NCATS)
DT40 TDP1 no CPT = qHTS for Inhibitors of human tyrosyl-DNA phosphodiesterase 1 (TDP1): qHTS in cells in absence of CPT; DT40 Tdp1-/- hTDP1 cells, no CPT, ATP luminescence, 48 h; Potency, µM (titrated, usually from 46.2 µM), for inactives: top-dose activity change, negative = growth inhibition, usual class: inhibitors; 420,000 tested, 15% active; also: % is scaled to controls: 0 for no effect and ±100 for the full control effect; nearly all actives have a fitted effect of over 55% in size
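Seeded 400 DT40-hTDP1 cells/well (vehicle DMSO, no 20 nM CPT); pinned compounds; ≥48 hr at 37 °C; CellTiter-Glo luminescence as viability measure.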
ATXN2 expr inh = reduces ATXN2 reporter expression in HEK-293 cells | HEK-293 ATXN2-luciferase reporter, luminescence, 24 h | 360,000 tested, 0.72% active | Potency, µM (highest dose often 57 µM), for inactives: top-dose activity change, negative = inhibition, actives largely listed as inhibitors; also: % is scaled to controls: 0 for no effect and ±100 for the full control effect; nearly all actives have a fitted effect of over 55% in size
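ATXN2-luciferase reporter cells (luciferase flanked by upstream and downstream ATXN2 gene portions) were treated 24 h at 37 °C with compounds at up to 57 uM. SteadyGlo luminescence gave expression; GF-AFC fluorescence gave viability.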
HepG2 tox = counter-screen for TGF-b inhibitors: cytotoxicity in HepG2 cells | HepG2 CAGA-GFP viability, ATP luminescence, 18 h | Potency, µM (titrated, usually from 46.1 µM), for inactives: at the highest dose activity change, negative = cytotoxicity, usual class: cytotoxic | 410,000 tested, 0.76% active
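CellTiter-Glo luminescence gave cytotoxicity after 18 hours at 37 degrees C. The cells were HepG2 CAGA-GFP in 1% FBS DMEM, stimulated with 500 pg/mL TGF-beta after compound addition. %Activity was normalised to no-cell wells (complete cell-killing) and DMSO (no toxicity), and curves were fitted and classified.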
ATXN viability = reduces viability in counter-screen for ATXN expression inhibitors | S2 cells (HEK-293 line with an ATXN2-luciferase reporter) viability, CellTiter-Fluor protease fluorescence, 24 h | Potency, µM (series often up to 56.7 µM), actives largely listed as cytotoxic | 400,000 tested, 0.49% active | AID 651635; also: nearly all actives have a fitted effect of over 40% in size
TGFb SMAD3 inh = inhibitors of TGF-b signaling | HepG2 CAGA-GFP TGF-b/SMAD3 reporter, GFP fluorescence, 18 h; TGF-beta stimulated, 500 pg/mL final | Potency, µM (top dose mostly 46.1 µM), without a hit: top-dose activity, negative = inhibition, hits mostly inhibitors | 410,000 tested, 1.2% active | AID 588855; also: % is scaled to controls: 0 for no effect and ±100 for the full control effect; nearly all actives have a fitted effect of over 65% in size
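HEPG2 CAGA-GFP reporter cells (1000/well, DMEM with 1% FBS) received compounds, then recombinant TGF-beta at 500 pg/mL final for 18 hours at 37 degrees C. Per-cell GFP summed per well was normalised to unstimulated and stimulated DMSO controls before curve fitting.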
DT40 TDP1 CPT = growth inhibition of DT40 Tdp1-/-;hTDP1 cells with camptothecin (screen for TDP1 inhibitors) | AID 686979 | Potency, µM (series often up to 46.2 µM), for inactives: at the top dose activity change, negative = growth inhibition, hits mostly inhibitors | chicken DT40 Tdp1-/-;hTDP1 cells + 20 nM CPT, ATP luminescence, 48 h | 420,000 tested, 12% active; also: % is scaled to controls: 0 for no effect and ±100 for the full control effect; nearly all actives have a fitted effect of over 55% in size
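Chicken DT40 Tdp1-/- cells stably complemented with human TDP1 were seeded at 400 cells/well in medium containing 20 nM camptothecin, exposed to pin-transferred compounds, and grown at 37 °C for at least 48 hr. Viability was read as ATP luminescence.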
* marks the source's active call; other numbers are inactive results; i = inactive; ? = inconclusive; nt = no result given; ! = not confirmed by another sample. Hits are enriched below; roughly 17% of the tested compounds scored in any of these assays. Calls follow the shape of the dose curve; as a rule, active = well fitted curve in the direction sought with a large enough effect; inconclusive = small, poorly fitted or top-dose-only effect, or another doubt; inactive = no such curve, though single readings can be large; an effect the other way counts as inactive or inconclusive. Potency is read from the fitted curve at half-maximal effect.

SMILES	DT40 TDP1 no CPT	ATXN2 expr inh	HepG2 tox	ATXN viability	TGFb SMAD3 inh	DT40 TDP1 CPT
O=C1N[C@H](Cc2ccccc2)COC(=O)[C@H](Cc2ccc(F)cc2)CC/C=C/C[C@H]1CC(=O)N(CCO)Cc1ccccc1	23µM*	?	-1%	?	?	?
COc1cc(C2=NOC(C(=O)NCc3ccco3)C2)cc(OC)c1OC (stereo not given)	3.3µM*	-19%	-6%	?	24%	4.1µM*
COc1cccc(CC2(CO)CCCN(Cc3ccc(CN4CCCCC4)s3)C2)c1 (stereo not given)	?	nt	-35%	i	0%	21µM*
Cc1sc2nc(SCC(=O)OC(C)C)n(C)c(=O)c2c1C	23µM*	-3%	-1%	?	2%	-27%
COc1ccc(CNC(=O)CN2CCN(c3ccccc3)CC2)cc1	-2%	-10%	-4%	i	-6%	-8%
CS(=O)(=O)N1CCC(c2noc(-c3ccc(C(F)(F)F)cc3)n2)CC1	10µM*	-11%	-31%	i	-23%	9.2µM*
CCCCCCCC(=O)[O-].CCCCCCCC(=O)[O-].[Zn+2]	nt	-2%	nt	i	nt	nt
OCCC1CN(Cc2nc(-c3ccccc3)cs2)CCN1Cc1ccc(F)cc1 (stereo not given)	16µM*	-26%	8%	i	26%	23µM*
O=C(c1ccc(Cl)cc1)N1CCC(c2ccncc2)CC1	-72%	-14%	1%	i	-10%	?
Cc1ccc(/C=N/NC(=O)c2cc(C)oc2C)cc1	16µM*	-17%	-60%	i	2%	23µM*
Cc1ccc2[nH]c(=O)c(CN(Cc3cccnc3)Cc3nnnn3CCN3CCOCC3)cc2c1	21µM*	1%	-24%	i	-1%	?
COc1ccccc1N1CCN(C(=O)c2c(C)noc2C)CC1	-11%	21%	14%	i	4%	3%
CCCCC[n+]1ccn(C2=C([O-])c3ccccc3C(=O)/C2=N\S(=O)(=O)c2ccccc2)c1	18µM*	?	6.3µM*	i	?	15µM*
Cc1nc(-c2cccc3ccccc23)ccc1C(=O)O	5%	-31%	-6%	i	4%	11%
CC(C)CCNC1c2ccccc2C(=O)N1Cc1ccccc1 (stereo not given)	23µM*	nt	-19%	?	-12%	-24%
CO[C@@]12[C@H](COC(N)=O)C3=C(C(=O)C(C)=C(N)C3=O)N1C[C@@H]1N[C@@H]12	0.73µM*	1.7µM*!	0%	?	-4%	0.58µM*
O=C(Nc1cc(Cl)cc(Cl)c1)C(NCCO)c1ccccc1 (stereo not given)	?	0%	2%	i	-4%	-2%
O=C(COC(=O)Cc1ccc(Br)cc1)Nc1ccc(Cl)cn1	-3%	-11%	-9%	i	0%	0%
O=C(CN1CCNC(=O)C1)NCCc1ccc(Cl)cc1Cl	16%	6%	-2%	i	2%	-21%
Cc1ccc2[nH]c(=O)c(CN(CCCN(C)C)C(=S)NCCc3ccccc3)cc2c1	?	-22%	-74%	?	?	?
O=C1C=C(C2OC(CO)C(O)C2O)C(=O)N1 (stereo not given)	6.5µM*	?	-23%	?	-28%	4.6µM*
Cc1c(CNCCCc2ccccc2)c(C(=O)O)c(C)n1Cc1ccc(Cl)cc1	21µM*	-14%	-28%	?	-15%	?
CCc1cccc(OCCCCNCCOC)c1	-28%	-3%	2%	i	2%	-10%
COc1cc(-c2n[nH]c(=S)n2/N=C/c2cccn2C)cc(OC)c1OC	18µM*	8%	-65%	i	0%	?
COc1ccc(C(=O)NNC(=O)c2cccs2)cc1S(=O)(=O)N1CCOCC1	4%	4%	16%	i	9%	2%
SMILES	DT40 TDP1 no CPT	ATXN2 expr inh	HepG2 tox	ATXN viability	TGFb SMAD3 inh	DT40 TDP1 CPT
O=c1[nH][nH]c2c1[C@H](C1CCCC1)O[C@H](CCc1ccccc1)C2	18µM*	0%	nt	?	nt	21µM*
CC(=O)N(CCCN(C)C)Cc1ccccn1	1%	1%	-8%	i	8%	15%
COc1ccccc1NC(=O)c1ccc(NC(=O)c2ccco2)cc1	16µM*	-20%	-2%	i	4%	?
Cc1ccn2cc(-c3ccc(NC(=O)c4ccco4)cc3)nc2c1	?	9%	-38%	?	-13%	?
COc1ccccc1CNC(=O)c1cccn1-c1nnc(N2CCCCC2)s1	-29%	nt	-38%	nt	0%	-30%
COC(=O)c1ccc(Cl)cc1NC(=O)N1CC=C(c2c[nH]c3ccccc23)CC1	?	nt	-34%	nt	81%	15µM*
CC(C)NC(=O)Nc1ccc2c(c1)C(=O)N([C@@H](C)CO)C[C@H](C)[C@H](CN(C)S(=O)(=O)c1ccccc1)OCCCC[C@H](C)O2	12µM*	-9%	-25%	?	4%	18µM*
COc1ccc(C(CNC(=O)c2oc3ccc(Br)cc3c2C)N2CCCCC2)cc1 (stereo not given)	9.2µM*	-30%	10%	?	5%	13µM*
O=C(CCSC1=NCCCN1)c1ccc(F)cc1	2.9µM*	2%	-9%	i	-30%	1.8µM*
CCOC(=O)c1cccc(NC(=S)NC(=O)c2cccnc2)c1	2%	7%	-12%	i	8%	0%
COc1ccc(Nc2nc(N)nc(CN3CCOCC3)n2)cc1	?	6%	7%	i	-4%	-30%
CCOC(=O)[C@]12CCCC=C1N(Cc1cccc3ccccc13)C(=O)[C@H](CC(=O)NCCCCc1ccccc1)C2	?	-12%	nt	i	nt	?
O=C(c1ccc(S(=O)(=O)N2CCOCC2)cc1)N1CCN(c2ccc(F)cc2)CC1	?	7%	-2%	i	3%	-20%
COc1ccc(OC)c(NC(=O)CSc2ccc3nnc(-c4ccccn4)n3n2)c1	11%	-9%	9%	i	-13%	1%
CCCc1cc(=O)oc2cc(OCC(=O)NC3CCN(Cc4ccccc4)CC3)ccc12	-4%	-7%	-8%	i	0%	-23%
COc1ccc(NC(=O)CN(C)C(=O)c2cc(-c3ccc(Cl)cc3)nc3ccccc23)cc1	21µM*	?	-5%	?	-21%	?
CCOc1ccc(NC(=O)CN(c2cccc(C(F)(F)F)c2)S(C)(=O)=O)cc1	?	-3%	-14%	i	-3%	-23%
O=c1[nH]c(SCCOc2ccccc2F)nc2ccccc12	6.5µM*	24%	-3%	i	7%	2%
